Source: the supplement of paper PMC3334620
In all, about 33,000 sequences were measured (“E-score (-0.5 to 0.5)”: median about -0.043, highest 2% from about 0.37 on). Only a selection was taken, and the highest values are over-represented in it overall.

What follows are sequences tested against T1, Upc2 (UniProt Q12151) (assay: PBM E-score (8-mer binding enrichment) (E-score (-0.5 to 0.5)); higher = stronger / more preferred TF binding). Conditions: protein concentration: 200 nM; construct: GST-full length.
T1 sequence: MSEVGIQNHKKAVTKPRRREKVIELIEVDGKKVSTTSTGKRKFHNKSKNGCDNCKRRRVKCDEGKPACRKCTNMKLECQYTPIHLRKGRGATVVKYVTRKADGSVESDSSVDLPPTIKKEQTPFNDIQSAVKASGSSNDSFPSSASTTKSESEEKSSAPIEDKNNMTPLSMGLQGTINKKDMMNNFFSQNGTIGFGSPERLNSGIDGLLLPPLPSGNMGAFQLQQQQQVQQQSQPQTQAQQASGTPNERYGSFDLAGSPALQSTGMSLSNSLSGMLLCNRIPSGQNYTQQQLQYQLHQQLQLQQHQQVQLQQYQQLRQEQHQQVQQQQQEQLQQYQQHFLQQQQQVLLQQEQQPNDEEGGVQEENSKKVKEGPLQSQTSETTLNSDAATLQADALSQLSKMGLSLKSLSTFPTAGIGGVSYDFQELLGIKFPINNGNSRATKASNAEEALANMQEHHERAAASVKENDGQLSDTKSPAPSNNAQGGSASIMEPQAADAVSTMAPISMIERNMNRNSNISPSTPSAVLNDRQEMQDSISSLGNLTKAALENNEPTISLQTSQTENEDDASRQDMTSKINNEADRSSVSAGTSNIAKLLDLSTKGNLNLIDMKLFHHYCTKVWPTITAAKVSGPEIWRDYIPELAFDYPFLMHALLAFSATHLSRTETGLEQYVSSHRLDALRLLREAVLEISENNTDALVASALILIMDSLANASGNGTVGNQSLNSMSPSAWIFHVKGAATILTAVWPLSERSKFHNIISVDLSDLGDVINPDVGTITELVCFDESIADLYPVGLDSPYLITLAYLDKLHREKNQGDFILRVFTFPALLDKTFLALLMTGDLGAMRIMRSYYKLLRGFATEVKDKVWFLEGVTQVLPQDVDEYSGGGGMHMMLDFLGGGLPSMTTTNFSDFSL
How it was run: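 Full-length yeast transcription factors or their DNA-binding domains, GST-tagged and expressed with PURExpress, were applied at about 100-200 nM to universal all-10-mer Agilent arrays. These arrays had been made double-stranded by primer extension on fresh or once-stripped slides. Detection used fluorescent anti-GST, normalisation used masliner, and E-scores for ungapped eight-base words pooled with reverse complements came from the Universal PBM Analysis Suite.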

Row | Sequence | PBM E-score
1 | CACATACC | -0.12
2 | GACGTATA | 0.424
3 | ATAAGATA | 0.146
4 | GGTCGTCA | -0.0836
5 | CATATATC | 0.114
6 | CACAGTGA | -0.0917
7 | AGTAAACA | 0.0452
8 | CCGGGCTA | -0.18
9 | GCATACGC | 0.296
10 | CATACGCC | 0.307
11 | CCTTACGA | 0.407
12 | AACAATCA | -0.0313
13 | AGGCCAAG | -0.17
14 | GATCAGCC | -0.29
15 | GGACGAGA | -0.00291
16 | AGCTACTC | -0.129
17 | GAACGAGA | 0.457
18 | CCTACGAC | 0.232
19 | CGTAAAGC | 0.403
20 | CGAAACCA | 0.201
21 | GGGTCGTA | 0.42
22 | AAACGAGA | 0.469
23 | GCTGCAAC | -0.107
24 | TCTACGAA | 0.335

Row | Sequence | PBM E-score
25 | AGCGGGTC | -0.0751
26 | GCTCGTTA | 0.39
27 | GCGAACGA | 0.418
28 | AACGCGTT | 0.248
29 | ATACGTAA | 0.334
30 | AGTACCTA | -0.109
31 | GCACAAAC | 0
32 | GGCGTAAA | 0.279
33 | CCCCTATA | 0.0494
34 | TTTCCAAA | -0.0113
35 | TCTCGTAA | 0.434
36 | CACCAATC | -0.249
37 | CGAACGAC | 0.401
38 | CGTTCCAA | 0.329
39 | AGTGGTCC | -0.123
40 | CCTTACGC | 0.193
41 | AACTAGTA | -0.0317
42 | ACACTGCA | -0.0747
43 | CGAAACAA | 0.188
44 | ATGCTGAA | -0.151
45 | ACGAGCCC | 0.358
46 | ACGAACCA | 0.376
47 | GATCGTAC | 0.442
48 | TCCGAAGA | 0.0352

Row | Sequence | PBM E-score
49 | CTTTCGTA | 0.416
50 | ACTATCAC | 0.0913
51 | AAGGACAT | 0.0482
52 | GCGTAAAA | 0.302
53 | TGAATGCA | -0.0537
54 | AAGAGGAC | -0.242
55 | ACACGATG | 0.166
56 | CCTTTACA | -0.0853
57 | CTACGGCA | 0.0153
58 | CTTGCACC | 0.0237
59 | ACACGAGA | 0.244
60 | AGTGGATC | -0.0691
61 | TAACTCGA | 0.109
62 | GTTTCGAA | 0.0998
63 | AACGAGCA | 0.444
64 | GATACGAC | 0.468
65 | CCGTCGCG | 0.132
66 | ACGTAAAA | 0.268
67 | AAAGTGTT | 0.0836
68 | ACCGTAGG | -0.135
69 | GAGTACGA | 0.375
70 | CCCGTACG | 0.393
71 | GACGATGA | -0.00259
72 | ACAATGAT | -0.102

Row | Sequence | PBM E-score
73 | CGCATTCA | -0.00072
74 | CACTTAAG | -0.0164
75 | AAGTACGC | 0.115
76 | CTGGGTAA | -0.00044
77 | CGCTGCAC | -0.0173
78 | ACGAGCCT | 0.396
79 | TAGTACAA | 0.00376
80 | GTATAAAA | 0.348
81 | CAGGTCGC | 0.0637
82 | ACCTGGGA | -0.245
83 | ATCTTACA | 0.0167
84 | GCGTAACA | 0.118
85 | CGCGTTCA | 0.242
86 | TCGTACCA | 0.476
87 | TGCGACCA | 0.0986
88 | CTAGCTTC | -0.105
89 | CTATAAGA | 0.247
90 | CGTACCAG | 0.39
91 | ATCGACGA | -0.0697
92 | GCGCTTAA | 0.173
93 | CCTCACGA | -0.219
94 | TCAGATGA | -0.197
